Reference: PubChem BioAssay (Tox21)
Inconclusive results are not listed. Calls of active or inactive are those of the source. Unless noted, calls follow the shape of the full dose curve.

Tests used:
[1] = Nuclear factor erythroid 2-related factor 2/antioxidant responsive element (Nrf2/ARE) small molecule agonists: qHTS cell viability counter screen in human keratinocytes (AID 1919968; active = well fitted curve in the direction sought with a large enough effect in the repeat runs; an effect the other way counts as inactive or inconclusive; also: nearly all actives have a fitted effect of over 55% in size)
Outline: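 In human HaCaT keratinocytes stably expressing an ARE-driven luciferase, compound exposure lasted 23 h at 37 C under 5% CO2. Viable cells are quantified with a protease-based fluorogenic reagent (CellTiter-Fluor) read 1 h after addition.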

[2] = Nuclear factor erythroid 2-related factor 2/antioxidant responsive element (Nrf2/ARE) small molecule agonists: luciferase reporter gene qHTS assay in human keratinocytes (AID 1919969); also: nearly all actives have a fitted effect of over 35% in size
[3] = biological target: Gonadotropin-releasing hormone receptor (Homo sapiens) (UniProt P30968); experiment: Human gonadotropin-releasing hormone receptor (GnRHR) small molecule agonists, calcium flux assay in GnRHR-HEK293 cells (AID 1920063); also: nearly all actives have a fitted effect of over 35% in size
Outline: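 Intracellular calcium rise is the read-out: engineered human GnRHR HEK293 cells, dye-loaded, are exposed to DMSO-dissolved compounds and fluorescence at Ex/Em 480/540 is tracked for 3 min.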

[4] = biological target: KiSS-1 receptor (Homo sapiens) (UniProt Q969F8); experiment: Human kisspeptin (KISS1R) small molecule agonists, calcium flux assay in KISS1R-HEK293 cells (AID 1920064; active = well fitted curve in the direction sought with a large enough effect in the repeat runs; an effect the other way counts as inactive or inconclusive)
Outline: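 Concentration-response testing used 15 concentrations in triplicate on human KISS1R-expressing HEK293 cells. Calcium-dependent fluorescence (Ex/Em 480/540) was followed kinetically for 3 min after compound transfer.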

[5] = G protein-coupled receptor (GPCR) small molecule agonists, calcium flux assay: HEK293 wild type cell line counter screen (AID 1920065)
Outline: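 Fluorescence intensity signals activation. After overnight (18 h) culture and a 1 h calcium dye load at 37 C, compounds are added by pin tool and the plate read at 480/540 nm for 3 min in 1 s steps.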

[6] = p53 small molecule agonists, cell-based qHTS assay with human liver microsomes (AID 1963577)
Outline: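 Compounds act here after metabolic activation: human liver microsomes and NADPH, both at 0.5 mg/mL final, were co-added to p53RE-bla cells. Incubation ran 16 h at 37 C, followed by LiveBLAzer detection.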

[7] = p53 small molecule agonists, cell-based qHTS assay with rat liver microsomes (AID 1963578)
Outline: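 Read-out is beta-lactamase reporter fluorescence (LiveBLAzer, 2 h, room temperature, dark) in p53RE-bla cells treated 16 h at 37 C with compound, rat liver microsomes and NADPH, both 0.5 mg/mL final.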

[8] = p53 small molecule agonists, cell-based qHTS assay with human liver microsomes: qHTS cell viability counter screen (AID 1963579); also: nearly all actives have a fitted effect of over 45% in size
Outline: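 Cells carrying the p53 response-element beta-lactamase reporter are treated for 16 h at 37 C with test compounds in the presence of human liver microsomes and NADPH (both 0.5 mg/mL final); ATP-based CellTiter-Glo luminescence then reports viability.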

[9] = p53 small molecule agonists, cell-based qHTS assay with rat liver microsomes: qHTS cell viability counter screen (AID 1963580); also: nearly all actives have a fitted effect of over 45% in size
Outline: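 Cytotoxicity counter screen: intracellular ATP read by CellTiter-Glo luminescence in the p53 reporter wells. HCT-116 p53RE-bla cells were treated for 16 h at 37 C alongside rat liver microsomes and NADPH, each 0.5 mg/mL final.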

[10] = p53 small molecule agonists, cell-based qHTS assay: qHTS cell viability counter screen (AID 1963581); also: nearly all actives have a fitted effect of over 45% in size
Outline: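 Luminescence from CellTiter-Glo, reflecting ATP content, serves as the cytotoxicity measure; it is taken after the 2 h reporter substrate step in HCT-116 p53RE-bla cells dosed for 16 h at 37 C.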

[11] = p53 small molecule agonists, cell-based qHTS assay (AID 1963582; active = well fitted activation curve with a large enough effect in the signal ratio in the repeat runs, not every such curve was filed as active; the % refers to the signal ratio)
Outline: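 After plating, p53RE-bla cells sat 5 h in the incubator; compounds or DMSO vehicle were pinned in; a 16 h incubation at 37 C followed; FRET substrate was added and, 2 h later at RT, fluorescence was measured.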

[12] = biological target: 5-hydroxytryptamine receptor 2A (Homo sapiens) (UniProt P28223); experiment: 5-hydroxytryptamine receptor 2A (HTR2A) small molecule antagonists, cell-based qHTS assay (AID 1963586); also: nearly all actives have a fitted effect of over 45% in size
Outline: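 CHO cells stably expressing human HTR2A were plated for 18 h at 37 C, then loaded with calcium dye for 1 h. Compounds were preincubated 5 min at room temperature before DOI (4 nM solution) was added. Kinetic fluorescence was read for 3 min.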

[13] = biological target: 5-hydroxytryptamine receptor 2A (Homo sapiens) (UniProt P28223); experiment: 5-hydroxytryptamine receptor 2A (HTR2A) small molecule agonists, cell-based qHTS assay (AID 1963587); also: nearly all actives have a fitted effect of over 30% in size
Outline: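 Kinetic calcium-flux fluorescence (2 min, 1 sec intervals) after compound addition in agonist mode. HTR2A-CHO cells were cultured 18 h, then dye-loaded 1 h at 37 C.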

[14] = biological target: Muscarinic acetylcholine receptor M1 (Homo sapiens) (UniProt P11229); experiment: Cholinergic receptor muscarinic 1 (CHRM1) small molecule antagonists, cell-based qHTS assay (AID 1963588); also: nearly all actives have a fitted effect of over 40% in size
Outline: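 Compounds were tested at 15 concentrations in three independent runs. Dye-loaded CHRM1-CHO cells were exposed 5 min at room temperature before stimulation by acetylcholine added at 50nM. Intracellular calcium was read kinetically on FDSS for 3 min.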

[15] = biological target: Muscarinic acetylcholine receptor M1 (Homo sapiens) (UniProt P11229); experiment: Cholinergic receptor muscarinic 1 (CHRM1) small molecule agonists, cell-based qHTS assay (AID 1963589); also: nearly all actives have a fitted effect of over 35% in size
Outline: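 Fluorescent calcium dye reports M1 activation in stably transfected CHO cells. Compounds, 15 concentrations, added after 1 h dye loading at 37 C; kinetic reading at 1 sec intervals.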

[16] = cAMP Responsive Elements (CRE) small molecule agonists, cell-based qHTS assay (AID 1963590)
Outline: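 Compound exposure lasted 3 h at 37 C/5% CO2 in CRE-bla HEK 293T cells grown in assay medium with 10% dialyzed FBS and 25 mM HEPES. Reporter signal came from LiveBLAzer B/G FRET substrate, 2 h, room temperature.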

[17] = cAMP Responsive Elements (CRE) small molecule antagonists, cell-based qHTS assay (AID 1963591; active = well fitted inhibition curve with a large enough effect in the signal ratio in the repeat runs, not every such curve was filed as active; the % refers to the signal ratio)
Outline: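 Stimulation used NKH477 at a final 0.25 uM for 3 h in compound-treated CRE-bla HEK293T cells, seeded 18 h beforehand. Reporter activity was measured with LiveBLAzer B/G FRET substrate after 2 h at room temperature.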

[18] = biological target: D(2) dopamine receptor (Homo sapiens) (UniProt P14416); experiment: Dopamine D2 receptor (DRD2) small molecule agonists, cell-based qHTS assay (AID 1963594); also: nearly all actives have a fitted effect of over 35% in size
Outline: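 cAMP accumulation in DRD2-HEK293 cells measured by HTRF after 1 h detection; compounds added 10 min before NKH477 (200nM […]) forskolin-analogue stimulation, 30 min at room temperature, with Ro20-1724 present at 0.1 mM final.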

[19] = biological target: D(2) dopamine receptor (Homo sapiens) (UniProt P14416); experiment: Dopamine D2 receptor (DRD2) small molecule antagonists, cell-based qHTS assay (AID 1963595; active = well fitted inhibition curve with a large enough effect in the signal ratio in the repeat runs, with a control signal flat; the % refers to the signal ratio)
Outline: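 HEK293 cells stably expressing DRD2 were preincubated with 0.1 mM Ro20-1724, then with compound for 10 min at room temperature. Cells were stimulated with 200 nM NKH477 plus 12 nM quinpirole for 30 min, and cAMP was read by HTRF.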

[20] = biological target: Beta-2 adrenergic receptor (Homo sapiens) (UniProt P07550); experiment: Adrenergic beta2 receptor (ADRB2) small molecule antagonists, cell-based qHTS assay (AID 1963592); also: series mostly up to about 92 µM; nearly all actives have a fitted effect of over 50% in size
Outline: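 Assay format: CHO-ADRB2 cells, 18-20hr seeding at 37C/5% CO2, then compound plus 1nM isoproterenol agonist mix for 0.5hr RT. Homogeneous time-resolved fluorescence cAMP detection after 1hr, expressed as 665/615 nm ratio.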
% is scaled to controls: 0 for no effect and ±100 for the full control effect.

Sequence of Muscarinic acetylcholine receptor M1 (Homo sapiens) (P11229 whole entry, looked up): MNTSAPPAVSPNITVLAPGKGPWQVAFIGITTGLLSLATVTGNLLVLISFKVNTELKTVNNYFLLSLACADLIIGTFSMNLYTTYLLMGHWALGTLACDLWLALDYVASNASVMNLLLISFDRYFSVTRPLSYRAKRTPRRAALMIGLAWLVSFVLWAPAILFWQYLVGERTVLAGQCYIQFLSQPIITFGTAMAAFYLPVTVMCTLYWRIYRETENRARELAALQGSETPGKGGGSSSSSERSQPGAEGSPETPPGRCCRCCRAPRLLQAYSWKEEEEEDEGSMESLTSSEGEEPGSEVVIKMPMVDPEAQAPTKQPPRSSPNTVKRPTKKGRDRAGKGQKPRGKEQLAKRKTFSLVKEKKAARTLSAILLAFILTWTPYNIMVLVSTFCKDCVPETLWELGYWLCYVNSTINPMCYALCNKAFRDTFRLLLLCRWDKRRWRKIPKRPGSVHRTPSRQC
Sequence of D(2) dopamine receptor (Homo sapiens) (P14416 whole entry, looked up): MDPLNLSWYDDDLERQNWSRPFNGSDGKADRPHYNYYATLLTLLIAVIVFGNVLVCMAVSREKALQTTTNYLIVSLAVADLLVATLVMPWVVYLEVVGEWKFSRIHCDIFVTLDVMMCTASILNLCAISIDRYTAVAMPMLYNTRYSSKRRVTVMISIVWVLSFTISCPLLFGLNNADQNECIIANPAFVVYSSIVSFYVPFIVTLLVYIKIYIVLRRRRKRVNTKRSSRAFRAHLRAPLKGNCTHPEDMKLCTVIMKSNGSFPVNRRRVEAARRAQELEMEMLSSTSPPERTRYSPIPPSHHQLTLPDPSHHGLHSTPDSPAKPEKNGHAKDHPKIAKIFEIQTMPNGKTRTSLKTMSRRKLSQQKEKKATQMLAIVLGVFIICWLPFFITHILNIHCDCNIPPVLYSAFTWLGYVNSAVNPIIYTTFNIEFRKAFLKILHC
Sequence of Gonadotropin-releasing hormone receptor (Homo sapiens) (P30968 whole entry, looked up): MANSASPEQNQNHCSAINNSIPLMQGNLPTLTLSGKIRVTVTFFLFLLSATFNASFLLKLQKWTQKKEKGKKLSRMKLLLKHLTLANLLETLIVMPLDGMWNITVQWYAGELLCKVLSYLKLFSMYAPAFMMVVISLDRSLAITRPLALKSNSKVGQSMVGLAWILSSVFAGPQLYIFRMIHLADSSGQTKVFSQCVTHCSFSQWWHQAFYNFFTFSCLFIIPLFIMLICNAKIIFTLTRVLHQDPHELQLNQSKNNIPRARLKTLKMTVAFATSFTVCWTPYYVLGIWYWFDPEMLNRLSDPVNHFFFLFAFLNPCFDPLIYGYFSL
Sequence of 5-hydroxytryptamine receptor 2A (Homo sapiens) (P28223 whole entry, looked up): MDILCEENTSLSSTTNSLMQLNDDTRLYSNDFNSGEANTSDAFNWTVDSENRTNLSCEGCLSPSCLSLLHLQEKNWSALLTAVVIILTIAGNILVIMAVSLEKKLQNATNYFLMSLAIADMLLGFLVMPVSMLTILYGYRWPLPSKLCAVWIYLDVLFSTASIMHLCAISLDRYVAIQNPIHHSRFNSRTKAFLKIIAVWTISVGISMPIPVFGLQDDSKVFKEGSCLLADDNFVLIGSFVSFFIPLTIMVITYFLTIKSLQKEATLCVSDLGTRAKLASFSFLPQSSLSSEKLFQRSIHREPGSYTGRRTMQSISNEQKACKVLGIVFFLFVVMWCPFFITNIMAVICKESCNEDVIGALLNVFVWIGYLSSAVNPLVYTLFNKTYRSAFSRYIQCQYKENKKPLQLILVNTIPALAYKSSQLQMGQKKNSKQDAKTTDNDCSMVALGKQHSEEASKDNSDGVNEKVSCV
Sequence of KiSS-1 receptor (Homo sapiens) (Q969F8 whole entry, looked up): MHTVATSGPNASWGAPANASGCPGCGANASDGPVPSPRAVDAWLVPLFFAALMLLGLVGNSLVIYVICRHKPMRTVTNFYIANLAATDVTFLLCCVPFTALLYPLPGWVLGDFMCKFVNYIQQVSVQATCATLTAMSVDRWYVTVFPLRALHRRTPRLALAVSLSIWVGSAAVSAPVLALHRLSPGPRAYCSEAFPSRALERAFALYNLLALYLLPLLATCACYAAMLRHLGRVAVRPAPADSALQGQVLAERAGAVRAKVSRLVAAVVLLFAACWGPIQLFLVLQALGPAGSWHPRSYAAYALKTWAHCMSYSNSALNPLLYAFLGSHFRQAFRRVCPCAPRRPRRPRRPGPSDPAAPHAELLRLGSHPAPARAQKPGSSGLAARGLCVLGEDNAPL
Sequence of Beta-2 adrenergic receptor (Homo sapiens) (P07550 whole entry, looked up): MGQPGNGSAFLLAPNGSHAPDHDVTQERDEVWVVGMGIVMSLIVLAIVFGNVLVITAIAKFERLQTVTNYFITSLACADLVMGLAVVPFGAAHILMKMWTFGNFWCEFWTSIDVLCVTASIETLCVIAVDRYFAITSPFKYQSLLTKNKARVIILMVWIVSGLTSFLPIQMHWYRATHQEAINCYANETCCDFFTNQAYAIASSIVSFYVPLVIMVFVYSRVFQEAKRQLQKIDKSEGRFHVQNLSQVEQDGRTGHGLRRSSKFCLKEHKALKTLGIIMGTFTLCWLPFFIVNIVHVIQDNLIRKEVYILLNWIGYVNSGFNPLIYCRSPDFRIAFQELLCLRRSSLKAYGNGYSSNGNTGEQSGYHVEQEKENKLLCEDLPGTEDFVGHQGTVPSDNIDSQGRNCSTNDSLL

CC(C)CCOC(=O)c1ccccc1
inactive: Potency [1] | Potency [2] | Potency [3] | Potency [4] | Potency [5] | Potency [6] | Potency [7] | Potency [8] | Potency [9] | Potency [10] | Potency [11] | Potency [12] | Potency [13] | Potency [14] | Potency [15] | Potency [16] | Potency [17] | Potency [18] | Potency [19]

CCCCOC(O)CC (stereo unspecified)
inactive: Potency [1] | Potency [2] | Potency [3] | Potency [4] | Potency [5] | Potency [6] | Potency [7] | Potency [8] | Potency [9] | Potency [10] | Potency [11] | Potency [12] | Potency [13] | Potency [14] | Potency [15] | Potency [16] | Potency [17] | Potency [18]

Cc1ccc(O)c([N+](=O)[O-])c1
inactive: Potency [1] | Potency [2] | Potency [3] | Potency [4] | Potency [5] | Potency [6] | Potency [7] | Potency [8] | Potency [9] | Potency [10] | Potency [11] | Potency [12] | Potency [13] | Potency [14] | Potency [15] | Potency [16] | Potency [20] | Potency [18] | Potency [19]

CCN(CC)CCNC(=O)c1ccc(NC(C)=O)cc1
inactive: Potency [1] | Potency [2] | Potency [3] | Potency [4] | Potency [5] | Potency [6] | Potency [7] | Potency [8] | Potency [9] | Potency [10] | Potency [11] | Potency [12] | Potency [13] | Potency [14] | Potency [15] | Potency [16] | Potency [17] | Potency [18]

O=C1Nc2ccccc2C1=O
inactive: Potency [1] | Potency [2] | Potency [3] | Potency [4] | Potency [5] | Potency [6] | Potency [7] | Potency [8] | Potency [9] | Potency [10] | Potency [11] | Potency [12] | Potency [13] | Potency [14] | Potency [15] | Potency [16] | Potency [20] | Potency [18] | Potency [19]

O=C(O)CN(CCCN(CC(=O)O)CC(=O)O)CC(=O)O
inactive: activity change, negative = cytotoxicity [1] -0.241% [at 19 µM] | activity, positive = activation [2] -12.6% [at 19 µM] | activity change [3] 14.7% [at 11.8 µM, active compounds read high] | activation [4] -0.261% [at 15.8 µM] | activation [5] 9.2% [at 11.8 µM] | activation [6] -11.5% [at 13.5 µM] | activation [7] -0.0734% [at 13.6 µM] | activity change, negative = cytotoxicity [8] 10.7% [at 13.5 µM] | activity change, negative = cytotoxicity [9] 9.92% [at 13.5 µM] | activity change, negative = cytotoxicity [10] 11.6% [at 13.5 µM] | activation [11] 5.83% [at 13.5 µM] | activity, negative = inhibition [12] 19% [at 12.7 µM] | activation [13] 8.84% [at 15.9 µM] | activity, negative = inhibition [14] -1.12% [at 12.6 µM] | activation [15] 5.74% [at 15.8 µM] | activation [16] 1.21% [at 19 µM] | activity change, negative = inhibition [17] 19.1% [at 18.9 µM] | activation [18] -4.48% [at 19 µM] | activity change, negative = inhibition [19] 6.03% [at 18.9 µM]

O=C(O)c1ccco1
inactive: Potency [1] | Potency [2] | Potency [3] | Potency [4] | Potency [5] | Potency [6] | Potency [7] | Potency [8] | Potency [9] | Potency [10] | Potency [11] | Potency [12] | Potency [13] | Potency [14] | Potency [15] | Potency [16] | Potency [17] | Potency [18] | Potency [19]
